These results are taken from PubChem BioAssay AID504332 (National Center for Advancing Translational Sciences (NCATS), 2011).

Among all 350,000 compounds or so, about 31,000 (8.9%) were called active. Not shown: some 15% with an inconclusive outcome. For the sample, actives were picked, then their nearest neighbours and some compounds at random. A number with no mark means an inactive call. The call rests on the fitted dose curve; in most records, active means well fitted inhibition curve with a large enough effect; inconclusive means small, poorly fitted or top-dose-only effect; inactive means no such curve, though single readings can be large or run the other way.
On the % scale 0 is the no-effect control and ±100 the full control effect; potency means the concentration at half of the fitted maximal effect.

Chain of Histone-lysine N-methyltransferase EHMT2 (Homo sapiens) (Q96KQ7 913-1193 limits assumed): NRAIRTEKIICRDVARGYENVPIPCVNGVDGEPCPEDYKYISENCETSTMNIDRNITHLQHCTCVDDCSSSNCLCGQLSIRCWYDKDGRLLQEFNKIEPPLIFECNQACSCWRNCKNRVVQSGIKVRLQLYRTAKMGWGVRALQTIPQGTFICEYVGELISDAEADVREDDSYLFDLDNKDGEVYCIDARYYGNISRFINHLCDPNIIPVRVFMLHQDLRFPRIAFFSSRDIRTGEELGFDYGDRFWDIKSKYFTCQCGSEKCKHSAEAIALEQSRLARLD

The test addresses Histone-lysine N-methyltransferase EHMT2 (Homo sapiens) (UniProt Q96KQ7). The test can be described thus: qHTS Assay for Inhibitors of Histone Lysine Methyltransferase G9a. Further: nearly all actives have a fitted effect of over 75% in size. Conditions: G9a H3K9 monomethylation, AlphaScreen, 2 h; series mostly up to 59 µM; activity, negative = inhibition: at the top concentration. An excerpt: Methylated lysines, on the N-terminal tails of histone proteins serve as epigenetic markers to recruit factors that can then modify local chromatin structure to lead to functional consequences. G9a and other members of the SUV39 family of the SET domain-containing superfamily of histone lysine methyltransferases (HMT) have been identified to specifically methylate Lys9 of histone H3 (H3K9). G9a catalyzes the mono- and di-methylation of H3K9 in mammalian euchromatic regions, where the resulting H3K9me2 is indicative of transcriptional repression. […] The inhibition of G9a will result in transcriptional activation and work synergistically with DNA methyltransferase and histone deacetylase inhibitors, to kill cancer cells. This qHTS assay for identification of G9a inhibitors is a chemiluminescence based AlphaScreen (PerkinElmer). Methylation of biotinylated-histone peptide is measured through specific antibody-based detection, in conjunction with streptavidin-coated donor and anti-IgG antibody-coated acceptor beads. The method is particularly well suited for detection of inhibitors acting by the desired histone peptide competitive mechanism and is applicable to testing other HMTs. Although AlphaScreen has significant advantages with its utility in a variety of epigenetic target assays, the primary screening data provided in this deposition should be used with caution due to the prevalence of screening artifacts. An AlphaScreen counterscreen is highly recommended to be run against any putative actives to eliminate non specific artifacts. Alternatively, one can use other AlphaScreen assays in PubChem to filter out promiscuous hits. Quinn et al. A chemiluminescence-based method for identification of histone lysine methyltransferase inhibitors. Mol Biosyst 6(5): 782-8. 2010. PMID: 20567762 [2] Baell,Holloway. New substructure filters for removal of pan assay interference compounds (PAINS) from screening libraries and for their exclusion in bioassays. J Med Chem. 53(7):2719-40. 2010. PMID: 20131845 NIH Molecular Libraries Probe Production Network [MLPCN] NIH Chemical Genomics Center [NCGC] Structural Genomics Consortium (SGC) NIH Grant: 5U54 MH084681-02
To each well of a 1,536w plate, 2ul of HMT enzyme (final 20nM) were added, using a nanoliter dispenser. The G9a- and GLP-inhibitor BIX-01294 (CID: 25150857) are used as an intraplate control, with a 16-point titration in duplicate. A Kalypsys pin-tool transferred 23nl of library compound solution in DMSO to each well. Following a 15 min incubation of enzyme with compounds at room temperature, 1ul mixture of b-H3K9 peptide substrate (final 500nM) and SAM cofactor (final 20uM) were added. Reactions were allowed to proceed at room temperature for 2 hours. Methylated b-H3K9 peptide product was detected with 0.5 ug/mL rabbit polyclonal anti-monomethyl histone H3K9 antibody (Abcam Inc., Cambridge, MA) and 20 ug/mL each streptavidin-coated donor and anti-rabbit IgG acceptor AlphaScreen beads. Antibody and beads were added in a 1ul dispense, for a final volume of 4ul, and plates were incubated, protected from the light, for 10 min at room temperature. Microplates were then read on an EnVision multilabel plate reader using the 1,536 plate HTS AlphaScreen aperture (excitation time 80 ms, measurement time 240 ms).
Take `O=C(COC(=O)c1ncc(Cl)c(Cl)c1Cl)NC1CCS(=O)(=O)C1` (stereo not drawn): the activity, negative = inhibition was 3.15% [at 12.7 µM].
Regarding `NC(=O)c1ccsc1NC(=O)COC(=O)COc1ccc(C=O)cc1`, the activity, negative = inhibition is -1.54% [at 12.7 µM].
Turning to `COc1ccc(/C=N/NC(=O)c2ccncc2)cc1CN1CCCc2ccccc21`, the Potency is 35.5 µM (active).
With `Cc1ccc(S(=O)(=O)N2CCC(C(=O)Nc3cc(C)ccc3C)CC2)cc1`, the “activity, negative = inhibition” value was 8.46%.
Same read-out and setting: the figure for `O=C1N/C(=C/c2cccs2)C(=O)N1Cc1ccc(F)cc1` is -10.9% [at 102 µM].
Take `Cc1ccc(/C=N/NC(=S)Nc2cccc(S(=O)(=O)N(C)C)c2)o1`: the Potency is 50.1 µM (active).
Regarding `O=C(CCn1c(=S)[nH]c2cc3c(cc2c1=O)OCO3)NCc1ccc(Cl)cc1`, the “activity, negative = inhibition” value is 53.9%.
The same measure, in the same setting: the result for `CN(C(=O)COC(=O)CCCc1c[nH]c2ccccc12)c1c(N)n(Cc2ccccc2)c(=O)[nH]c1=O` reads 16.6%.
In the case of `COC(=O)c1cn(C(=O)c2ccc(Cl)cc2)c2ccccc12`, the activity, negative = inhibition is 231% [at 102 µM].
Take `COC(=O)c1ccc(NC(=S)Nc2cccc(C)n2)cc1`: the activity, negative = inhibition is -9.29% [at 12.7 µM].
Same read-out and setting: the figure for `COc1ccc(/C=C/C(=O)c2ccc(OC)cc2O)cc1` is -16.7% [at 102 µM].
Take `Cn1c(=O)c2c(nc(NCCc3ccccc3)n2Cc2ccccc2Br)n(C)c1=O`: the “activity, negative = inhibition” value is -0.776%.
Still for that read-out and setting: the result for `O=C(COc1ccccc1[N+](=O)[O-])N/N=C/c1ccc[nH]1` reads -11.5% [at 102 µM]; that for `O=C(C1CCC1)N1CCN(S(=O)(=O)c2ccc([N+](=O)[O-])cc2)CC1`, -3.47% [at 12.7 µM].
In the case of `Cc1ccc(C)c(NC(=O)CN(C)C(=O)c2ccc3ncsc3c2)c1`, the “activity, negative = inhibition” value is -26.8% [at 102 µM].
On to `COc1ccc(/C=C/C(=O)c2ccc(NS(=O)(=O)c3ccc(C)cc3)cc2)cc1O`, for which the “activity, negative = inhibition” value was -14.7%.
As for `O=C(CC1C(=O)N(c2ccccc2)C(=O)N1CCc1cccs1)Nc1ccc(F)cc1` (stereo not drawn), the “activity, negative = inhibition” value was 5.32%.
On the same count and under the same terms, the figure for `O=C(O)c1ccccc1-c1ccccc1C(=O)Nc1cccc2ccccc12` is 8.04%.
With `COc1cccc(NC(=O)CN(C)C(=O)CSC(=S)N2CCCC2)c1`, the Potency was 14.1 µM (active).
In the case of `CCOC(=O)c1sc(=S)n2c1[nH]c(=O)c1ccc(C(=O)OC)cc12`, the Potency was 7.94 µM (active).
For the molecule `Cc1cccc(N2CCN(C(=O)c3cnc(N4CCCC4)nc3C)CC2)c1C`, the “activity, negative = inhibition” value is 5.62% [at 12.7 µM].
The same measure, in the same setting: the result for `CC1CCN(c2ccc(-c3ccc(NC(=O)c4ccco4)cc3)nn2)CC1` reads -2% [at 102 µM]; that for `COc1cccc(NC(=O)C(=O)NCC(c2ccc3c(c2)OCO3)N2CCN(C)CC2)c1` (stereo not drawn), 6.98%.
The same measure, in the same setting: the result for `O=C1CCC([N+](=O)[O-])C(c2ccccc2Br)N1` (stereo not drawn) reads 22.3% [at 102 µM]; that for `Cc1nc(C)c(C(=O)Nc2ccc(C)c(F)c2)o1`, 20.5% [at 12.7 µM]; that for `CC1CCCN(S(=O)(=O)c2ccc3[nH]c(=O)cc(C(=O)NCCc4ccc(Cl)cc4)c3c2)C1` (stereo not drawn), -0.97%.
The same measure, in the same setting: the result for `CCC(=O)c1cc(F)ccc1OCC(=O)Nc1ccc2c(c1)OCCO2` reads -5.64% [at 12.7 µM].
Take `CCCCOc1ccc(Cl)cc1CSc1nncn1N`: the Potency was 7.08 µM (active).
`C=CCc1cccc2cc(C(=O)OCC)c(=O)oc12`: the “activity, negative = inhibition” value is 19.5% [at 102 µM].
On the same count and under the same terms, the figure for `COc1ccc(NC(=O)CN(C)C(=O)c2cc(C3CC3)nn2-c2ccccc2)cc1` is -2.32% [at 2.33 µM].
Consider `CC(C)(C)c1ccc(Oc2ccc(N)cc2)cc1`, for which the Potency is 50.1 µM (active).
In the case of `Cc1ccccc1NC(=O)NCC1CCN(Cc2cccc(Cl)c2)CC1`, the activity, negative = inhibition was 2.62% [at 2.33 µM].
Still for that read-out and setting: the result for `COc1cc(OC)c(NC(=O)c2c3c(nn2C)-c2ccccc2SC3)cc1Cl` reads -9.51%; that for `COc1ccc2oc(=O)cc(CN3CCOCC3)c2c1`, 20.4% [at 0.501 µM]; that for `CN(CC(=O)NCc1ccc2c(c1)OCO2)CC(=O)Nc1ccc(F)c(F)c1F`, 2.14% [at 12.7 µM].
Same read-out and setting: the figure for `CCCC(=O)Nc1ccc(NC(=O)c2sc3ccccc3c2Cl)cc1` is 0.593%.
As to `CCOc1ccc(CCNC(=O)c2ccc3c(c2)sc2nc(-c4ccc(F)cc4)cn23)cc1OCC`, the “activity, negative = inhibition” value was 1.74%.
For the molecule `COc1ccc(/C=C/C(=O)c2cc(Br)ccc(=O)c2O)cc1`, the Potency was 10 µM (active).
Consider `CC(C)(C)N(CC#CCC(O)(c1ccccc1)C1CCCC1)CCO` (stereo not drawn), for which the Potency is 10 µM (active).
Turning to `Cc1onc(-c2ccccc2)c1C(=O)NNC(=S)NC(=O)c1ccc(F)cc1`, the Potency was 31.6 µM (active).
For `CCc1cc(C(=O)Nc2nnc(C3CC3)s2)sc1C`, the activity, negative = inhibition was 5.21% [at 12.7 µM].
On the same count and under the same terms, the figure for `CCN(C(=O)Cn1cc(S(=O)(=O)N2CCN(c3ccccc3F)CC2)c2ccccc2c1=O)c1ccc(C)c(C)c1` is -32.2%.
For `c1n[nH]c(NCc2ccc3c(c2)OCO3)n1`, the “activity, negative = inhibition” value was -1.38%.
Still for that read-out and setting: the figure for `N#CC1(NC(=O)COC(=O)CSc2ccc(F)cc2)CCCCC1` is 0.383% [at 102 µM].
For the molecule `CCN(CC(=O)Nc1ccccc1C(F)(F)F)C(=O)CSCc1c(C)noc1C`, the activity, negative = inhibition was 9.18% [at 0.501 µM].
The same measure, in the same setting: the figure for `CCOc1ccc(NC(=O)C(=O)NCCc2csc3nc(-c4ccccc4F)nn23)cc1` is 4.21%; for `O=S(=O)(Nc1cccc(-c2ccc(N3CCOCC3)nn2)c1)c1ccc(Cl)c(Cl)c1` it is -30.6% [at 102 µM].
On the same count and under the same terms, the result for `CCCc1cc(=O)oc2c(C)c(OCC(=O)Nc3ccccn3)ccc12` reads -3.15% [at 0.0925 µM].
